Screening results deposited in PubChem by National Center for Advancing Translational Sciences (NCATS).
G9a inh – blocks human histone lysine methyltransferase G9a; G9a H3K9 monomethylation, AlphaScreen, 2 h; Potency, µM (doses to about 102 µM), for inactives: at the highest dose activity, negative = inhibition, actives largely listed as inhibitors; Q96KQ7; 350,000 tested, 8.8% active; also: % is scaled to controls: 0 for no effect and ±100 for the full control effect; nearly all actives have a fitted effect of over 75% in size
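Readings reflect AlphaScreen signal from monomethyl-H3K9 antibody detection. HMT at 20 nM; substrate b-H3K9 500 nM; cofactor SAM 20 uM; 2 h RT reaction; compounds tested as titrations in qHTS with 15 min preincubation.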
JMJD2A Tudor inh – inhibitors of human JMJD2A Tudor domain; O75164; AlphaScreen JMJD2A-Tudor / H3K4me3 peptide binding; Potency, µM (series often up to 114 µM), inactives show at the highest dose activity change, negative = inhibition, most hits filed as inhibitors; 390,000 tested, 4.4% active; AID 504339; also: % is scaled to controls: 0 for no effect and ±100 for the full control effect; nearly all actives have a fitted effect of over 50% in size
HP1b binding inh – blocks HP1-beta chromodomain binding to methylated histone tails. P83916. AlphaScreen HP1-beta / biotin-H3K9me3 peptide binding. 390,000 tested, 0.56% active. Potency, µM (titrated, usually from 114 µM), for the others: at the highest dose activity change, negative = inhibition, usual class: inhibitors; also: nearly all actives have a fitted effect of over 70% in size
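Compound inhibition of the preformed complex between 50 nM HP1-beta and 50 nM biotinylated H3K9me3 peptide was read by AlphaScreen. Buffer was PBS pH 7.4 with 0.01% Tween-20. Incubations ran 30 min at room temperature, with 10 ug/mL donor/acceptor beads.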
Sfp inh – inhibitors of Bacillus subtilis Sfp phosphopantetheinyl transferase; Potency, µM, without a hit: largest response in the series, negative = inhibition, actives largely listed as inhibitors; Biochemical Sfp PPTase activity, qHTS; AID 1490; 310,000 tested, 3.5% active;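 also: the enzyme is Sfp with the accession as filed and its product quenches rhodamine fluorescence; 0% = enzyme reaction without inhibitor and -100% = no enzyme wells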
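Fluorescence-quenching assay with 15 nM Sfp, 5 uM rhodamine-CoA and 12.5 uM BHQ-2-labelled ybbR peptide in pH 7.6 Hepes/MgCl2 buffer. Enzyme was pre-incubated with compound for 15 min at room temperature. Rate was taken from the 30-min fluorescence change (525/598 nm).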
BAZ2B inh – inhibitors of human BAZ2B bromodomain. AlphaScreen BAZ2B-H3K14Ac peptide displacement. Potency, µM (titrated, usually from 114 µM), for inactives: at the highest dose activity change, negative = inhibition, most hits filed as inhibitors. 360,000 tested, 4.4% active. AID 504333; also: % is scaled to controls: 0 for no effect and ±100 for the full control effect; nearly all actives have a fitted effect of over 60% in size
Target sequence (Q9UIF8 whole entry, looked up): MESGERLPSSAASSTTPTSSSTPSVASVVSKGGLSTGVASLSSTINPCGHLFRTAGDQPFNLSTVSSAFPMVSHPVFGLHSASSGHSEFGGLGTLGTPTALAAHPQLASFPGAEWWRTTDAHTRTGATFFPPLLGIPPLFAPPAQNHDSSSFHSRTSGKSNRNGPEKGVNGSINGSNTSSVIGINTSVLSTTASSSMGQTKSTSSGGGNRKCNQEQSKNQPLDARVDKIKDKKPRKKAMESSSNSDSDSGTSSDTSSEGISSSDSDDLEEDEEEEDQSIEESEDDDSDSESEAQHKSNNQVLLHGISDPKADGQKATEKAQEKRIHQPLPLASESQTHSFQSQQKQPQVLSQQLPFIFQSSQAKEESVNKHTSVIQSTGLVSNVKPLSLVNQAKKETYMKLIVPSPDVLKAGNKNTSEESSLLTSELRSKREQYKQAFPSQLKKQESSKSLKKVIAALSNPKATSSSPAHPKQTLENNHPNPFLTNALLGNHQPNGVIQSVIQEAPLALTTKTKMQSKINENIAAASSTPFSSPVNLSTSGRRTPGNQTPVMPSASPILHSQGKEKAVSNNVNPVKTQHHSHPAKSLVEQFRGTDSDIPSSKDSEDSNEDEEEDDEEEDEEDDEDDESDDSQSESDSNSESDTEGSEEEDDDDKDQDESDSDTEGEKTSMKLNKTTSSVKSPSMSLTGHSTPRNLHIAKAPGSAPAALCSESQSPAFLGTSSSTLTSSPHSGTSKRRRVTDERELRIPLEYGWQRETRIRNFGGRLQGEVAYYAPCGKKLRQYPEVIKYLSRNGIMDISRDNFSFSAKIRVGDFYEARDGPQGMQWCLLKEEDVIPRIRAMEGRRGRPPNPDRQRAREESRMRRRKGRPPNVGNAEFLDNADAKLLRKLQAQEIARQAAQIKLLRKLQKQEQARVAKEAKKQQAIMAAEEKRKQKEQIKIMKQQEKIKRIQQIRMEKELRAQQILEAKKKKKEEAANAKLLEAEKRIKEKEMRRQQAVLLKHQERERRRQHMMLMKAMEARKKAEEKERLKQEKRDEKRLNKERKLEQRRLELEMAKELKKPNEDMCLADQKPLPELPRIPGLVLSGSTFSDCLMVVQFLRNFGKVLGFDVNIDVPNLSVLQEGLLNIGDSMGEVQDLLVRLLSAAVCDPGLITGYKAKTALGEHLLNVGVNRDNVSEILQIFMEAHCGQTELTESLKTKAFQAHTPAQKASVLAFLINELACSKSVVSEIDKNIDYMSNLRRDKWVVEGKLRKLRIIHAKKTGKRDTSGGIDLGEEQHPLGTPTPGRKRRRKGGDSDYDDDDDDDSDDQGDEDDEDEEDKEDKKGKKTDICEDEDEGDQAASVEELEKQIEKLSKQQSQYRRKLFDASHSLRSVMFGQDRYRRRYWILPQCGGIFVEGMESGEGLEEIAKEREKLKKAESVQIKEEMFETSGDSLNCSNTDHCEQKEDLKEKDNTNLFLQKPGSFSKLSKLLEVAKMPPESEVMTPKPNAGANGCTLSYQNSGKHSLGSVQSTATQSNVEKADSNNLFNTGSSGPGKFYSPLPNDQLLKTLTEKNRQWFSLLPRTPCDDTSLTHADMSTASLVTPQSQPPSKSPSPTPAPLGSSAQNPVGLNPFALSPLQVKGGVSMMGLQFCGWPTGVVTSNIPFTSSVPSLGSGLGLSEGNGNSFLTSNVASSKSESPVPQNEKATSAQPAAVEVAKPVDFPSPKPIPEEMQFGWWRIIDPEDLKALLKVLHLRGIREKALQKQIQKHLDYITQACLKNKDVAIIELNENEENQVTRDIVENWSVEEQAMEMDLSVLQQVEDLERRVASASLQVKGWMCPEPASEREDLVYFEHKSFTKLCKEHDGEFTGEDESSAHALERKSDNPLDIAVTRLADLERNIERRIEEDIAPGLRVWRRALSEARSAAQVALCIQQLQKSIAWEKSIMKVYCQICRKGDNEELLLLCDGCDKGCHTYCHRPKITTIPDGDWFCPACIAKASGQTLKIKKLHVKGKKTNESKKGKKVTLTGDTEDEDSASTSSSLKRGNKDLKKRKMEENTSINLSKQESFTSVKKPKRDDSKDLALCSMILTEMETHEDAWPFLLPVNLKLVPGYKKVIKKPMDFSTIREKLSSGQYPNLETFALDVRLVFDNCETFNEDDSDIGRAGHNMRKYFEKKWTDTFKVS
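BAZ2B (50 nM) with biotin-H3(5-23)K14Ac peptide (50 nM) in PBS pH 7.4, 0.01% Tween-20, preformed 30 min, then compound 30 min at room temperature; top concentration 110uM. AlphaScreen streptavidin donor/nickel chelate acceptor beads (10 ug/mL final), 20 min dark, signal read.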
Active calls of the source: *; u = inconclusive; x = no result given; [ ] = another dose, or the depositor's remark. Compounds with a hit are over-represented: about 12% of the library has one in this group of screens. Calls follow the shape of the dose curve; as a rule, active = well fitted curve in the direction sought with a large enough effect; inconclusive = small, poorly fitted or top-dose-only effect, or another doubt; inactive = no such curve, though single readings can be large; an effect the other way counts as inactive or inconclusive. Potency is read from the fitted curve at half-maximal effect.

SMILES	G9a inh	JMJD2A Tudor inh	HP1b binding inh	Sfp inh	BAZ2B inh
O=S(=O)(c1ccc2nc(Nc3ccccc3)ccc2c1)N1CCCCC1	x	28µM*	24%	50µM*	40µM*
COc1ccc(C(NC(=O)/C=C/c2ccco2)c2ccc(OC)c(OC)c2)cc1OC	8.9µM*	-26%	-12%	20µM*	u
C#CCSc1nc2sc3c(c2c(=O)n1-c1cccc(OC)c1)CCN(C(C)=O)C3	u	89µM*	-3%	x	u
O=C(O)c1cc2ncc(-c3[nH]ncc3[N+](=O)[O-])cn2n1	-47%	79µM*	-24%	10%	-21%
Cc1nn(C)c(C)c1CN(C)C(=O)CCCC(=O)O	2%[59 µM]	50µM*	1%	1%	6%
O=C(Nc1cc(F)ccc1F)c1ccc2c(c1)nnn2C1CCCC1	-3%[59 µM]	-7%	20%	x	1%
Cc1cc(C(=O)NCc2ccccc2C)c2c(C)nn(-c3cccc(F)c3)c2n1	-2%[59 µM]	7%	42%	x	15%[57.1 µM]
CCNc1nc(NCC)n2c(SCC(=O)Nc3ccc(C)c(C)c3)nnc2n1	3.5µM*	-9%	3%	x	50µM*
COc1ccc(C(=O)Nc2ccc(-c3nc4cc(C)ccc4o3)c(O)c2)cc1	19%[59 µM]	-13%	14%	x	0%
CCN(CC)c1ccc(/C=N/NC(=O)c2cc3ccccc3[nH]2)cc1	x	-20%	2%	15%	u
COc1ccc(CCN2C(=O)CC(Cc3ccc(C)cc3)C2=O)cc1OC (stereo not given)	-2%[0.501 µM]	10µM*	-6%	11%	1%
COc1ccc(NC(=O)C(NC(=O)/C=C\c2ccc3c(c2)OCO3)c2ccc(C)cc2)cc1 (stereo not given)	-26%[59 µM]	-17%	-2%	x	-2%
CCn1c(CNC(=O)c2ccc(OC)cc2)nnc1SCC(=O)Nc1ccc(OC)cc1	7%[59 µM]	5%	29%	x	-4%
C/C(=N\Nc1nc2ccccc2c(=O)n1O)c1ccco1	79µM*	u	u	79µM*	-4%
O=c1[nH]c(=S)[nH]c2nc[nH]c12	x	u	3%[57 µM]	x	x
Clc1ccccc1CN1CCN(/N=C/C=C\c2ccco2)CC1	35µM*	u	45µM*	-49%	40µM*
Cc1cc(=O)oc2cc(OC(=O)c3cncc(Br)c3)ccc12	-10%	1%[57.1 µM]	52%	15%	1%
O=C(O)CN1C(=O)/C(=C\c2cc(Br)ccc2OCc2ccccc2F)SC1=S	40µM*	50µM*	-11%	-19%	56µM*
CCC(=O)N1c2ccccc2CC1C(=O)NCc1ccc(N(C)C)cc1 (stereo not given)	u	-7%	13%	x	-15%
O=C(CSc1ccsc1[N+](=O)[O-])NC1CCCC1	32µM*	-24%	5%	7%	-38%
COc1cccc(-c2sc3ccccc3c2-c2ccc(OCCN3CCCCC3)cc2)c1	x	u	-11%	x	x
CCN(CC)CCOC(=O)c1ccc(NC(=O)CCCN2C(=O)/C(=C/c3cccs3)SC2=S)cc1	x	40µM*	u	u	16%
COc1ccc(NC(=O)c2oc3ccccc3c2NC(=O)c2cc(=O)c3c(C)cc(C)cc3o2)cc1	0%[59 µM]	-8%	35%	x	-3%
Cc1cc(=O)n2[nH]c(-c3ccc(F)cc3)cc2n1	-3%[59 µM]	-9%	14%	12%	8%
COc1ccc(NC(=O)C(c2ccc(Cl)cc2)C(C)C)cn1 (stereo not given)	36%	-13%	30%	2%	-14%
COC(=O)C1(C)CCc2cc(OC)ccc2C1=O (stereo not given)	27%[59 µM]	-12%	15%	21%	-4%
CCN(CC)c1ccc(/C=N/NC(=O)c2cnccn2)cc1	56µM*	-15%	34%	u	x
